About 1,900 (0.47%) of roughly 400,000 compounds were called active. Roughly 14% stayed inconclusive and do not appear here. The entries come from a sample that favours actives as a whole. Values without a mark were called inactive. Calls follow the shape of the dose curve; as a rule, active = well fitted cell-killing curve with a large enough effect; inconclusive = small, poorly fitted or top-dose-only effect, or effect the other way; inactive = no such curve, though single readings can be large or run the other way.
assay: Viability Counterscreen for Primary qHTS for Inhibitors of ATXN expression; settings: S2 cells (HEK-293 line with an ATXN2-luciferase reporter) viability, CellTiter-Fluor protease fluorescence, 24 h; series mostly up to 56.7 µM; activity change, negative = cytotoxicity: at the top concentration; also: nearly all actives have a fitted effect of over 40% in size
Potency is read from the fitted curve at half-maximal effect.

| Structure (SMILES) | activity change, negative = cytotoxicity | Potency |
| --- | --- | --- |
| COc1ccc(CCCNC(=O)C2Cc3c(-c4cccc(C(N)=O)c4)ccnc3O2)cc1 (stereo unspecified) | -25.5% | – |
| CC1(Cc2cccc(C#N)c2)C(=O)Nc2ccc(-c3cccc(C(F)(F)F)c3)cc21 (stereo unspecified) | – | 25.1 µM (active) |
| O=C1NC(CC(=O)N2CCC(n3c(C4CCC4)nc4cccnc43)CC2)c2ccccc21 (stereo unspecified) | -16% | – |
| CCN(CC)CCOC(=O)c1ccc(NC(=O)CNC(=O)c2ccccc2)cc1 | -6.36% | – |
| O=c1cc(O)c(-c2cccc(C(F)(F)F)c2)c(Cl)[nH]1 | – | inactive |
| Cc1ccc(/C=N/NC(=O)C2=NNC(c3ccccc3)(c3ccccc3)C2)c(O)c1 | -18.9% | – |
| CCCCc1c(-c2ccc(Br)cc2)ncn1CCc1ccccc1OC | – | 15.8 µM (active) |
| C[C@@H]1CCC[C@H](C)N1CCCC(O)(c1ccccc1)c1ccccn1 (stereo partly specified) | -7.16% | – |
| O=C(OCC(O)CO)c1ccccc1Nc1ccnc2c(C(F)(F)F)cccc12 (stereo unspecified) | 8.14% | – |
| CCCCC(=O)N(C)c1c(CC)nc2c(OCc3ccc(Cl)cc3Cl)cccn12 | -11.9% | – |
| Cc1ccc2c(C)nc(N3CCCC(C(=O)NC(C)(C)CO)C3)nc2c1 (stereo unspecified) | -1.89% | – |
| CNN/C(N=Cc1ccc([N+](=O)[O-])s1)=N\S(=O)(=O)c1cc(C)c(Cl)cc1SCc1ccccc1 | -34.8% | – |
| Cc1cc(NC(=O)C2CCC(CNS(=O)(=O)c3ccc(Br)s3)CC2)ccc1Br (stereo unspecified) | – | 35.5 µM (active) |
| O=CNc1cc(-c2ccc(C(=O)N3CCOCC3)cc2)cn2c(-c3ccc(F)cc3)cnc12 | -26.1% | – |
| CCOC(=O)N(C)c1c(CC)nc2c(OCc3ccccc3C(=O)OC)cccn12 | -37.6% | – |
| COc1ccc(-n2c(CNC(=O)c3cc(C(F)(F)F)ccc3Cl)nnc2SC)cc1 | -11.2% | – |
| COc1ccc(NC(=O)C2CCC(CNS(=O)(=O)c3csc(C(N)=O)c3)CC2)cc1OC (stereo unspecified) | 4.18% | – |
| O[C@H]1C[C@H](c2ccc(Cl)cc2)N(Cc2cccs2)C[C@@H]1n1cc(C2CC2)nn1 | – | 22.4 µM (active) |
| COc1ccc(NC(=O)C/C(C)=N/NC(=O)c2cnccn2)cc1Cl | -13.5% | – |
| CC(C)C[C@H]1CNC(=S)N1C[C@H]1CCCN1C[C@H](Cc1ccc(O)cc1)N1C[C@H](Cc2ccc(O)cc2)N(CC2CCCCC2)C1=S | – | 31.6 µM (active) |
| O=C(O)c1ccccc1/C=N/Nc1ccc(S(=O)(=O)Nc2ccc(Cl)cc2)cc1[N+](=O)[O-] | -23.7% | – |
| COc1ccc(NC(=O)C2Cc3c(-c4ccc5c(c4)OCO5)ccnc3O2)cn1 (stereo unspecified) | – | inactive |
| C#Cc1ccc(NC(=O)C2(C)CCN2C(=O)Cc2ccc(-c3ccccc3)cc2)cc1 (stereo unspecified) | -21.5% | – |

| Structure (SMILES) | activity change, negative = cytotoxicity | Potency |
| --- | --- | --- |
| COC(=O)c1ccc(CN2C(=O)C(Cc3ccccc3)ON=C2c2ncccc2C)o1 (stereo unspecified) | -17.5% | – |
| COCCSc1nnc(NC(=O)CCS(=O)(=O)Cc2ccccc2)s1 | -32.4% | – |
| CCS(=O)(=O)c1ncc(N(Cc2ccc(F)cc2)Cc2ccco2)c(C(=O)Nc2cc(C)ccc2C)n1 | -15.9% | – |
| CCOc1ccc(-n2nc3ccc(NC(=O)c4ccc(OC)c(Cl)c4)cc3n2)cc1 | -8.21% | – |
| COc1cc2[nH]c(C)c(CCN3CCN(c4ccccc4)CC3)c2cc1OC | -20.5% | – |
| CCc1nc2c(OCCc3cccc(OC)c3)cccn2c1N(C)C(=O)c1ccc(C)cc1 | -21.3% | – |
| N#Cc1ccc(Oc2cc(C(F)(F)F)nc(-c3ccccn3)n2)cc1 | -38.9% | – |
| CCc1ccc2c(c1)NC(=O)C2(C)Cc1ccc(OC(F)(F)F)cc1 (stereo unspecified) | – | 20 µM (active) |
| COc1cc(-c2cccnc2)cc2c1OCCN(C(=O)Cc1csc(C)n1)C2 | -16.2% | – |
| CCS(=O)(=O)Nc1cc(C(=O)N2C[C@@H](C)O[C@@H](C)C2)c2c(c1)nc(-c1ccccc1)n2C | -11.8% | – |
| CCOc1ccc(NC(=O)c2nc(SCC)ncc2Cl)cc1 | -16.9% | – |
| O=C(NC(=O)c1ccccc1)Nc1ccccc1O | -5.19% | – |
| OC(c1ccc(F)cc1)c1ncc(-c2cccc(C(F)(F)F)c2)[nH]1 (stereo unspecified) | -35.2% | – |
| COc1cccc(NC(=O)c2ccc3c(SCC(=O)O)c4c(nc3c2)CCCC4)c1 | -24% | – |
| CC1(C(=O)NCC2CCOCC2)Cc2c(-c3cccc(C(N)=O)c3)ccnc2O1 (stereo unspecified) | -23.9% | – |
| CN(C)c1nccc(NCc2ccccc2)c1C#N | 15.7% | – |
| CC(=O)OC[C@H]1O[C@@H](O[C@H]2[C@H](O)[C@@H](OC(=O)c3ccccc3C(=O)O)[C@H](O)O[C@@H]2COC(C)=O)[C@H](O)[C@@H](OC(=O)c2ccccc2C(=O)O)[C@@H]1O | -4.22% | – |
| Cc1cc(C)cc(CN2CCc3nnc(C(NS(C)(=O)=O)C(C)C)n3CC2)c1 (stereo unspecified) | -15.6% | – |
| CCOC(=O)[C@]12CCCC=C1N(Cc1ccc3c(c1)OCO3)C(=O)[C@H](CC(=O)NCc1cccs1)C2 | -20.6% | – |
| CC(=O)Nc1cncc(-c2ccccc2CO)n1 | -8.75% | – |
| CC(C(=O)O)c1ccc(C2CCCCC2)c2ccccc12 (stereo unspecified) | -15.4% | – |
| COC(=O)c1nc(NC(=O)c2ccccc2)n[nH]1 | -13.5% | – |
| COC(=O)c1nc(Cl)c(Cl)nc1N | – | 15.8 µM (active) |

Source: PubChem BioAssay AID651635 (National Center for Advancing Translational Sciences (NCATS), 2012)
